The values that follow come from ChEMBL document CHEMBL3433997, “St. Jude Leishmania screening dataset” (2016).

Structures are written as SMILES.

What all share (assay type): functional
The target in experiment [1] is Solute carrier family 2, facilitated glucose transporter member 1 (Homo sapiens) (UniProt P11166). As to the kind of experiment: ST_JUDE_LEISH: Cytotoxicity at 2uM final concentration against transgenic Leishmania Mexicana promastigotes LmGLUT1 that are glucose transport deficient and complemented with the human glucose transporter GLUT1. Activity is measured by DNA content using SYBR green in vitro.
Sequence of Solute carrier family 2, facilitated glucose transporter member 1 (Homo sapiens) (P11166 whole entry): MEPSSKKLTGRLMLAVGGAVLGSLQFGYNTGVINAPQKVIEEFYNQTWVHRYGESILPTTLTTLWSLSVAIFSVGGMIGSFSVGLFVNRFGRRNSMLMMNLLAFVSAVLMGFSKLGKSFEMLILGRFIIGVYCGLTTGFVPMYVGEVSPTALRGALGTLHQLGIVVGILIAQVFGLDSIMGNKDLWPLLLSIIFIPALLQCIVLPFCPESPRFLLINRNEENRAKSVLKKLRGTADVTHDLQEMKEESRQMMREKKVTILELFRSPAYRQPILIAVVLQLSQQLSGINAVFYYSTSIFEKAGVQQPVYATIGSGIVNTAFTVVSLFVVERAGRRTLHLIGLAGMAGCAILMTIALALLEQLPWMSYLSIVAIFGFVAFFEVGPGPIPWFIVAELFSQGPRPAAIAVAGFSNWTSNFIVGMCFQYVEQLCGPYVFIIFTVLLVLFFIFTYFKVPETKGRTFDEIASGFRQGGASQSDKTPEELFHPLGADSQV

For experiment [2], the target named is Hexose transporter 1 (Plasmodium falciparum) (UniProt O97467). As to the kind of experiment: ST_JUDE_LEISH: Cytotoxicity at 2uM final concentration against transgenic Leishmania Mexicana promastigotes LmPfHT that are glucose transport deficient and complemented with the Plasmodium falciparum hexose transporter. Activity is measured by DNA content using SYBR green in vitro.

For experiment [3], the target named is Glucose transporter (Leishmania mexicana) (UniProt O61059). Nature of the experiment: ST_JUDE_LEISH: Cytotoxicity at 2uM final concentration against transgenic Leishmania Mexicana promastigotes LmGT2 that are glucose transport deficient and complemented with the L. Mexicana glucose transporter 2. Activity is measured by DNA content using SYBR green in vitro.

In general, inhibition refers to the relative decrease from the control value, in per cent. Take `O=C(NCCCCN1CCC(c2ccc3ccccc3c2)CC1)c1ccc(NC(=O)c2ccc(Cl)cc2)cc1`: the inhibition in experiment [1] was determined as 2.27%; in experiment [2], 4.42%; in experiment [3], 4.1%.
`CN1CCCC1CCNCc1cccc(-c2cnc(N3CCCC(C)(C)C3)nc2)c1` (configuration not stated): the inhibition in experiment [1] was 108%; in experiment [2], 103%; in experiment [3], 104%.
For the molecule `CC1CN(Cc2cccc(F)c2)CCN1c1ccc(NC(=O)c2ccc(F)cc2)cc1` (configuration not stated), the inhibition in experiment [1] was determined as 2.15%; in experiment [2], 1.55%; in experiment [3] it was 8.54%.
As to `CCOC(=O)c1c(C)n(-c2ccccc2)c2ccc(OC(=O)c3ccc(S(=O)(=O)N(CC)CC)cc3)cc12`, the inhibition turned out to be 4.6% in experiment [1], 5.12% in experiment [2] and 5.12% in experiment [3].
`COc1cc(Nc2nccc(N3CCC(NC(=O)c4cccc(C#N)c4)C3)n2)cc(OC)c1OC` (configuration not stated): the inhibition in experiment [1] is 1.3%; in experiment [2] it was 1.35%; in experiment [3] it was 0.79%.
Regarding `COc1cc2nc(N3CCC(CNC(=O)c4ccc(-c5ccc(Cl)cc5)cc4)CC3)nc(N)c2cc1OC`, the inhibition in experiment [1] amounted to 9.23%; in experiment [2], 8.03%; in experiment [3] it was 9.81%.
On to `Nc1ncc(-c2ccc(NC(=O)Nc3cc(C(F)(F)F)ccc3F)cc2)c(N)n1`, for which the inhibition in experiment [1] is -0.9%; in experiment [2] it was 0.23%; in experiment [3], 0.6%.
In the same order, the values of `CN1CC[C@@H](Oc2cc(NC(=O)Nc3ccc(Cl)c(C(F)(F)F)c3)ccc2Cl)C1` are 0.88%, 0.12% and 0.51%.
Consider `CCC(C(=O)Nc1cc(=O)[nH]c2nc(-c3ccco3)nn12)c1ccccc1` (configuration not stated), for which the inhibition in experiment [1] amounted to 0.95%; in experiment [2], 1.55%; in experiment [3], 1.71%.
Regarding `CC(=O)Nc1ccc(CN2Cc3ccc(NC(=O)Nc4ccc(Oc5ccccc5)cc4)cc3C2)s1`, the figures for the inhibition in experiment [1], in experiment [2] and in experiment [3] were 1.61%, -0.21% and 1.94%, respectively.
The matching figures for `FC(F)(F)c1cccc(-c2cc(NCCCn3ccnc3)nc(-c3ccncc3)n2)c1`: -3.57%, -1.14% and -0.33%.
The matching figures for `Clc1ccccc1/C=C/c1cncnc1Nc1ccc2[nH]c(Cc3ccccc3)nc2c1`: 7.21%, 2.53% and 1.23%.
`COc1ccc(NC(=O)[C@H](CC(C)C)Nc2cc(C)nc(NCc3cccc(C)c3)n2)cc1`: the inhibition in experiment [1] was 9.89%; in experiment [2], 9.82%; in experiment [3], 7.22%.
For the molecule `CC1CCN(CC[C@H]2CCCN2S(=O)(=O)c2cccc(NC(=O)c3cc4ccccc4s3)c2)CC1`, the inhibition was determined as 4.95% in experiment [1], 6.97% in experiment [2] and 3.15% in experiment [3].
